# An excerpt weighted towards active compounds, which were near 4.1% of everything screened.
# MBD2 inh: inhibitors of human MBD2 binding to methylated oligonucleotide | Q9UBB5 | TR-FRET | inhibition, % at 4.4 µM | 370,000 compounds, 0.31% hits | AID 686964; in the data active = inhibition above about 13%
# Target sequence (Q9UBB5 whole entry, looked up): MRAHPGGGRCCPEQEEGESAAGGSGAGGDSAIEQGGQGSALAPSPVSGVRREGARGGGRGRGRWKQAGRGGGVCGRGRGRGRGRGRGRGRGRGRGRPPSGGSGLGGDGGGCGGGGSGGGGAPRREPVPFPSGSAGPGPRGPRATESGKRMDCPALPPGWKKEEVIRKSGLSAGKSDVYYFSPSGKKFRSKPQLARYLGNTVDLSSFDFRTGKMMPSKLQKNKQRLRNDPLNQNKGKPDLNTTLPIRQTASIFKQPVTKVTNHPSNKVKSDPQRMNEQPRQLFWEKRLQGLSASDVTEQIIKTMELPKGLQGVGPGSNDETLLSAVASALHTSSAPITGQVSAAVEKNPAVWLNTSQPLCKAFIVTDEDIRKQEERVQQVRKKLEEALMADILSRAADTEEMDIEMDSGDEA
# LEDGF integ inh: blocks HIV-1 LEDGF/p75-dependent DNA integration | TR-FRET IN-LEDGF/p75 DNA integration, Eu/Cy5 | inhibition, % at 3.7 µM | 370,000 compounds, 0.64% hits;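 active = inhibition above the screen-wide mean plus 3 SD, cut at about 13% in these data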;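 also: signal is the Cy5 over europium emission ratio at 671 and 618 nm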
# rCAG RNA binder: r(CAG) repeat RNA binding | TO-PRO-1 dye displacement fluorescence | inhibition, % at 3 µM | 370,000 compounds, 1.3% hits | AID 651821;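 active = inhibition above the plate cutoff, the mean of all test compounds on that plate plus 3 SD, cut at about 35% in these data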;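 also: higher means more dye released from RNA so lower well fluorescence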
# PRMT1 FP inh: inhibitors of human PRMT1; AID 652257; inhibition, % at 2.79 µM; recombinant PRMT1, activity-based probe fluorescence polarization; Q99873; 370,000 compounds, 1.3% hits;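 active = inhibition above about 21% made by adding two undisclosed values, limit read from the data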
# UHRF1 MBD2 ctr: UHRF1 methyl-DNA binding inhibition | UHRF1 binding to methylated oligo, TR-FRET | AID 687016 | Q96T88 | inhibition, % at 4.4 µM | 370,000 compounds, 0.75% hits; in the data active = inhibition above about 21%;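 also: UHRF1 SRA domain binding a hemimethylated CpG hairpin DNA probe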
# ABHD5-PLIN5 inh: blocks binding of human ABHD5 to perilipin-5. 360,000 compounds, 0.78% hits. Split G. princeps luciferase complementation, luminescence, 4 h. inhibition, % at 4 µM. Q00G26+Q8WTS1;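 active = inhibition above the mean inhibition across every tested compound plus 3 SD, cut at about 22% in these data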
# A number is an active result; 0 = inactive; - = not tested or not shown.
SMILES,MBD2 inh,LEDGF integ inh,rCAG RNA binder,PRMT1 FP inh,UHRF1 MBD2 ctr,ABHD5-PLIN5 inh
NC(=O)c1ccc(SCC(=O)OCC(=O)N2CCN(C(=O)c3ccco3)CC2)c([N+](=O)[O-])c1,0,0,0,22.1,0,0
CCCc1nc2c3ccccc3ccn2c1Cc1cccc(F)c1,0,0,0,0,21,0
Cc1[nH]n(-c2ccccc2)c(=O)c1C=NCCc1ccccc1,0,0,0,0,0,0
COc1ccc(NC(=O)c2c[nH]n3c(=O)cc(C4CCN(C(=O)OC(C)(C)C)CC4)nc23)cc1Cl,0,0,0,0,39,0
N#Cc1cn(CC(=O)NCC2CCCO2)c2ccccc12 (configuration not stated),0,0,0,0,22.7,0
CCOc1ccc(-c2cc(C(C)=O)c3n(c2=O)CCC3)cc1,0,0,0,0,0,-
CCn1c(SCC(=O)NCc2ccc3c(c2)OCO3)nc2c(c1=O)SCC2,0,18,0,0,0,0
Cc1cc(NS(=O)(=O)c2ccc(NC(=O)/C=C/c3ccco3)cc2)nc(C)n1,0,0,0,24.2,0,0
COc1ccc(C(=O)COC(=O)c2ccccc2NS(=O)(=O)c2ccc(O)c([N+](=O)[O-])c2)cc1,0,0,91.9,0,0,0
O=C1C2C3C=CC(C3)C2C(=O)N1c1ccc2c(c1)OCO2 (configuration not stated),0,0,0,0,0,0
S=C1Cc2ccccc2N1,0,0,44,35,0,86
COC(=O)C1CN(Cc2ccc(OC)cc2)CCS(=O)(=O)N1Cc1ccc(C(F)(F)F)cc1 (configuration not stated),0,0,0,0,0,-
Cc1cc2c(c(=O)o1)[C@@]1(C(=O)N(C)c3cccc(Br)c31)C1=C(CCCC1=O)O2,0,0,0,0,0,-
Cc1ccc(C(=O)NC2CCS(=O)(=O)C2)cc1S(=O)(=O)N1CCCCC1 (configuration not stated),0,0,0,0,25,0
Cc1cc(C(=O)NCCC(C)C)c2ccccc2n1,0,0,0,0,0,0
CCC(=O)/C=C1/Sc2ccc(OC)cc2N1CCO,0,0,0,0,0,0
CCCCNC(=O)CC1SC(=NCC)N(CC)C1=O (configuration not stated),0,0,0,0,0,0
Cc1cc(-c2csc(NC(=O)c3ccc(C#N)cc3)n2)c(C)n1Cc1ccco1,22,68,59,37,57,0
COC(=O)c1cn(C(=O)c2cc(OC)cc(OC)c2)c2ccccc12,0,0,0,0,0,0
COc1cc(NC(=O)CSc2ccccc2)c(C(=O)O)cc1OC,0,0,0,0,0,0
COC(=O)C1=C(C)N(C)C(=NCc2ccc(OC)cc2)NC1c1cccc(F)c1 (configuration not stated),0,0,0,0,0,-
O=C(/C=C(\Nc1cc(Cl)c(Cl)c(Cl)c1)c1ccccc1)c1ccccc1,0,0,0,0,0,-
Cc1ccc(CC(=O)N(Cc2ccccc2)c2ccccn2)cc1,0,0,0,0,0,0
C[C@H]1CN(S(=O)(=O)C(C)(C)C)[C@@H](CCO)/C1=C\CCO,0,0,0,0,0,-
Cc1cn2c(=O)c3ncn(C4OC(CO)C(O)C4O)c3n(C)c2n1 (configuration not stated),0,0,0,0,0,-
SMILES,MBD2 inh,LEDGF integ inh,rCAG RNA binder,PRMT1 FP inh,UHRF1 MBD2 ctr,ABHD5-PLIN5 inh
Cc1cc(C)c2nc(-c3ccccn3)cc(C(=O)NCc3cc(C)n(C)n3)c2c1,0,0,0,0,0,0
CCc1noc(C)c1C(=O)NNC(=O)c1nn(C)c(=O)c2ccccc12,0,0,0,0,29.9,0
COc1ccc(C2CC(c3cccs3)=NN2S(C)(=O)=O)cc1 (configuration not stated),0,0,0,0,0,0
CC[C@@]1(C(=O)OC)N[C@H](CN(C)C(=O)Nc2ccc(F)cc2)[C@@H]2C(=O)N(C)C(=O)[C@@H]21,0,0,0,0,21,0
CN1CCc2cc3c(c4c2[C@H]1[C@H](O)c1ccccc1-4)OCO3,66,0,0,49,35,0
Cc1ccc(S(=O)(=O)N2CCOCC2)cc1C(=O)OCC(=O)NC1CCS(=O)(=O)C1 (configuration not stated),0,0,0,0,21,0
CCOC(=O)N1CCN(S(=O)(=O)c2ccc(C(=O)Nc3nnc(CSC)o3)cc2)CC1,0,0,0,0,31,0
O=C(C[n+]1ccc(/C=C/c2ccccc2)cc1)c1ccc2c(c1)OCCO2,0,0,0,0,0,23
COc1ccc2ccccc2c1/C=N/Nc1cccc(C(=O)O)c1,0,0,0,0,0,0
C#CCOCCOCCOCCNc1nc(N2CCN(C(=O)CCCCCCCCCCNC(=O)[C@H](CCCCN)n3cc(CCCC(=O)O)nn3)CC2)nc(N2CCN(C(=O)CCCCCCCCCCNC(=O)[C@H](CCCN=C(N)N)n3cc(C[C@@H](C)CC)nn3)CC2)n1,-,-,-,-,-,44.8
C[C@@H]1COc2cc(NCCO)ccc2S(=O)(=O)N1,0,0,0,0,21.8,-
COc1ccc2c(C)c(Cl)c(=O)oc2c1,0,0,0,0,0,0
Cc1cc(N=Nc2ccccc2)c(NCC(O)C(O)C(O)CO)cc1C (configuration not stated),0,0,0,0,0,22
CCC[C@H]1[C@@H](OC(=O)NC(CC)CC)CC[C@@]23CCCN2C(=O)CCC[C@@H]13,0,0,-,0,78,-
CC(C)OCCCNC(=S)NNC(=O)C(c1ccccc1)c1ccccc1,0,0,0,0,22,0
Cc1sc(NC(=O)C2=COCCO2)nc1-c1ccc(Br)cc1,0,0,0,0,30,0
O=C(NCC1CCCO1)c1cc(S(=O)(=O)N2CCOCC2)c(Cl)cc1Cl (configuration not stated),0,0,0,0,23,0
O=c1c2ccccc2sn1-c1cc(S(=O)(=O)N2CCOCC2)ccc1N1CCOCC1,0,0,0,88,0,97
CCN(c1ccc(C)cc1)S(=O)(=O)c1nnc(NC(=O)c2ccco2)s1,0,0,44,0,0,0
COC(=O)Nc1ccc(SCC(=O)c2cccc([N+](=O)[O-])c2)cc1,0,0,0,69,0,0
O=C1CSC(c2nn(-c3ccccc3)cc2-c2cc3ccccc3oc2=O)N1Cc1ccco1 (configuration not stated),0,0,0,0,0,23
Cc1ccc(S(=O)(=O)Nc2nc3ccccc3nc2N2CCOCC2)cc1,0,0,0,0,0,0
O=C1CSC(=Nc2ccc(O)cc2)N1c1ccc(O)cc1,0,0,0,0,0,0
Cc1c(OCc2nn[nH]n2)ccc2c(-c3ccccc3)cc(=O)oc12,0,0,0,0,0,0
Nn1c(SCC(=O)N2c3ccccc3Sc3ccc(Cl)cc32)nnc1-c1n[nH]c2c1CCC2,0,0,0,0,0,-
CCOc1ccc2ccccc2c1/C=N/NC(=O)CNC(=O)Cc1ccccc1,0,0,0,0,22.8,0
CCOC(=O)[C@]12CCCC=C1N(Cc1ccc(OC)cc1)C(=O)[C@@H]2CC(=O)NCCCCc1ccccc1,0,0,0,0,0,-
CCn1nc(NS(=O)(=O)c2ccc(F)cc2)c2cc3cccc(C)c3nc21,0,0,63,0,0,0
